Test results published in PubChem BioAssay.
Where “and” joins values, the source holds several entries; their conditions need not be identical. Equal entries are not always repeated. Inconclusive results are not listed. Calls of active or inactive are those of the source. Cut-off read from the data, not from the text of the source, unless noted: active = inhibition above about 80%; inactive = the rest. Where a SMILES comes first, the peptide text is derived from it. [ ]: non-standard residue; d: D form. The star is where a group is joined. Sta = CC(C)C[C@H](N)[C@@H](O)CC(=O)O; Isovaleryl = CC(C)CC(=O)*

Tests used:
[1] = target: ATP-dependent translocase ABCB1 (Homo sapiens) (UniProt P08183); experiment: P-glycoprotein substrate transport blockade – cell-based (AID 377; in the data active = fluorescence slope change above about 50%); details: MDR1-expressing cells, fluorescent substrate accumulation slope; stronger effect = higher value; concentration not given here
ATP-dependent translocase ABCB1 (Homo sapiens), sequence (P08183 whole entry, looked up): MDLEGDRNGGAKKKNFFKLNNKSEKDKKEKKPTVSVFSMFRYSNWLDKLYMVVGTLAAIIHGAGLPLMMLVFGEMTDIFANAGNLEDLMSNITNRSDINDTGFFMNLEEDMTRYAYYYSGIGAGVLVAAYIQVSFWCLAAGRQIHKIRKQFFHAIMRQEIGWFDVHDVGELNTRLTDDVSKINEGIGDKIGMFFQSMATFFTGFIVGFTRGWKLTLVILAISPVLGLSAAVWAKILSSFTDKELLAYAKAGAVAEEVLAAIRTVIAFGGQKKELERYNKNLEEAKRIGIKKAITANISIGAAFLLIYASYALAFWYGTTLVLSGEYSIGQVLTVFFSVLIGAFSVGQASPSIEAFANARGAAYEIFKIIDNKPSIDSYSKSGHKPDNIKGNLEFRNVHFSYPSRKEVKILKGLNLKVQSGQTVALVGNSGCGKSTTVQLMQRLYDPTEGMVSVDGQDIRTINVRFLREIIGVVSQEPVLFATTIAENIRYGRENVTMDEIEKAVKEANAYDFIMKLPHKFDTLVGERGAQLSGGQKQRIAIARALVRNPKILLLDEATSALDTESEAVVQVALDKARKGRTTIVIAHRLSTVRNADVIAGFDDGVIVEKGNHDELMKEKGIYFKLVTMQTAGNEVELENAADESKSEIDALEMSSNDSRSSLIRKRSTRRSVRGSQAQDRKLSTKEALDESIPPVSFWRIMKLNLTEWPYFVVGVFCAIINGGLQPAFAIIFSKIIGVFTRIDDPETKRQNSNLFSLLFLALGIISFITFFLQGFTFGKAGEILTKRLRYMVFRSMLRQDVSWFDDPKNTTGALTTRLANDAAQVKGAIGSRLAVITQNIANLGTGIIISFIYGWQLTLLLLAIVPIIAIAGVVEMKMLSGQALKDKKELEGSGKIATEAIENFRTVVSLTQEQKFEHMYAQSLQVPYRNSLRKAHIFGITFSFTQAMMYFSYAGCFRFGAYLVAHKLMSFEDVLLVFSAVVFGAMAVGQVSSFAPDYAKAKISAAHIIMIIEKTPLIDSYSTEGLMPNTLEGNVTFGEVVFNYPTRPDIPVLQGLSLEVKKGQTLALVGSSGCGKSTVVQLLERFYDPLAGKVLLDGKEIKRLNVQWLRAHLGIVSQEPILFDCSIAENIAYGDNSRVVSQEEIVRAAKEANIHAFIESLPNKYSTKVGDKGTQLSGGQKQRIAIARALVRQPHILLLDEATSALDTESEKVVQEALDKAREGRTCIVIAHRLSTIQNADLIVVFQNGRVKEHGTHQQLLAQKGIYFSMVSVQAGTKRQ

[2] = signal quenchers or enhancers, Cy5 substrate/SSB – biochemical, NIH Clinical Collection, E. coli SSB, artefact control for HCV NS3 helicase inhibitor project (AID 743268; call rule not given here); details: Cy5-oligo bound E. coli SSB, fluorescence interference
[3] = test system: Hepatitis C virus NS3 helicase; experiment: blockers of NS3h binding to DNA – biochemical, fluorescence polarization, NIH Clinical Collection, primary screen (AID 743270; call rule not given here); details: NS3 helicase binding to Cy5-dT15 DNA, stronger effect = higher value, concentration not given here
[4] = target: Single-stranded DNA-binding protein (Escherichia coli (strain K12)) (UniProt P0AGE0); experiment: SSB-ssDNA binding inhibitors – biochemical, fluorescence polarization, NIH Clinical Collection, counter-screen for HCV NS3 helicase inhibitor project (AID 743271; in the data active = inhibition above about 28%); details: E. coli SSB-DNA binding, stronger effect = higher value, concentration not given here
[5] = chitosan synthesis blockers in C. neoformans – flow cytometry, Cibacron Brilliant Red staining (AID 1347148; call rule not given here;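 note: compound exposure lasted three days at 37 degrees C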); details: Cryptococcus neoformans chitosan, stronger effect = lower value; at 10 µM unless noted
[6] = growth inhibition, single agents and combos, LFS_MB_1R, cell-based, cisplatin or BGB combos, synergistic combos for chromothripsis tumors (AID 1671452); details: LFS_MB_1R medulloblastoma cells, stronger effect = higher value;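 note: cells exposed for 96 hours before readout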
[7] = growth inhibition, single agents and combos, CRL2098, cell-based, BGB or cisplatin IC20 combos, synergistic combos for chromothripsis tumors (AID 1671454); details: CRL2098 osteosarcoma cells, drug combinations, stronger effect = higher value;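 note: cells exposed for 96 h before readout; 0% = vehicle DMSO and 100% = killing by high DMSO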
[8] = growth inhibition, single agents and combos, HD-MB03, cell-based, BGB or cisplatin IC20 combos, synergistic combos for chromothripsis tumors (AID 1671455; in the data active = inhibition above about 83%;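 note: 0% = vehicle DMSO and 100% = high DMSO as cytotoxic control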); details: HD-MB03 medulloblastoma cells, stronger effect = higher value
[9] = growth inhibition, single agents and combos, UWB1.289, cell-based, BGB or cisplatin combos, synergistic combos for chromothripsis tumors (AID 1671456); details: UWB1.289 ovarian carcinoma cells, stronger effect = higher value;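 note: cells exposed to compound for four days; 0% = vehicle DMSO and 100% = killing by high DMSO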
[10] = growth inhibition, single agents and combos, LFS_MB_2R, cell-based, cisplatin combos, synergistic combos for chromothripsis tumors (AID 1671457); details: LFS_MB_2R medulloblastoma cells, stronger effect = higher value;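 note: cells exposed to compound for four days before readout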
[11] = UWB1.289_BRCA1 ovarian cancer growth, cell-based, BGB or cisplatin combinations (AID 1671459); details: UWB1.289 BRCA1 ovarian carcinoma, drug combinations, stronger effect = higher value
[12] = drug combination toxicity in non-malignant astrocytes – cell-based, BGB or cisplatin IC20 combos, cytotoxicity control for chromothriptic childhood tumor combination screen (AID 1671460); details: Human astrocytes, viability inhibition, drug combinations, at 0.5 µM, stronger effect = higher value;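 note: cells exposed to compounds for 96 hours before viability readout; 0% = vehicle and 100% = killing control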
[13] = measured here: combination with cisplatin, at 0.5 µM
[14] = measured here: combination with cisplatin, at 5 µM

Which fluorescence slope change [1] does the source give for `CN(C)C/C=C(/c1ccc(Br)cc1)c1cccnc1` here?
The fluorescence slope change was 159% (active).

Which fluorescence slope change [1] does the source give for `CC#C[C@]1(O)CC[C@H]2[C@@H]3CCC4=CC(=O)CCC4=C3[C@@H](c3ccc(N(C)C)cc3)C[C@@]21C` here?
The fluorescence slope change was 142% (active).

What about the fluorescence ratio [2] of the same compound?
Its fluorescence ratio is 0.97 (inactive).

What about the inhibition [3] of the same compound?
Its inhibition is 2.4% (inactive).

And the inhibition [4]?
Its inhibition is -1.18% (inactive).

Which fold fluorescence [5] does the source give for `FC(F)(F)c1ccccc1-n1ccnc1` here?
The fold fluorescence was 8.97 [at 235.7 µM] (inactive).

With `NS(=O)(=O)c1cc(Cl)c(Cl)c(S(N)(=O)=O)c1` as the compound, how does the fluorescence slope change [1] read?
Its fluorescence slope change is 82.9% (active).

Which fold fluorescence [5] does the source give for `CC(C)CC(=O)N[C@H](C(=O)N[C@H](C(=O)N[C@@H](CC(C)C)[C@@H](O)CC(=O)N[C@@H](C)C(=O)N[C@@H](CC(C)C)[C@@H](O)CC(=O)O)C(C)C)C(C)C` (Isovaleryl-VV[Sta]A[Sta]-OH) here?
Its fold fluorescence is 4.93 [at 72.9 µM] (inactive).

With `CCCCCCCCCCCCCCCC(=O)NCCO` as the compound, how does the fold fluorescence [5] read?
The fold fluorescence was 4.46 (inactive).

Which inhibition ([6]; at 0.5 µM) does the source give for `CCCCCOC(=O)Nc1nc(=O)n([C@@H]2O[C@H](C)[C@@H](O)[C@H]2O)cc1F` here?
Its inhibition is -36.3% (inactive) and -17.9% (inactive).

And the inhibition ([6]; measured here: combination with BGB IC40, at 0.05 µM)?
The inhibition was -77.2% and -11.6%.

And the inhibition [6, 13]?
The inhibition was -36.7% and -43%.

What about the inhibition [6, 14] of the same compound?
The inhibition was -42.5% and -67.7%.

What about the inhibition ([7]; at 0.5 µM) of the same compound?
The inhibition was -110% (inactive) and -37.4% (inactive).

And the inhibition ([7]; measured here: combination with BGB at IC20, at 0.5 µM)?
The inhibition was -124% and -32.3%.

And the inhibition ([7]; measured here: combination with cisplatin at IC20, at 0.5 µM)?
The inhibition was -103% and -72.6%.

And the inhibition ([8]; at 0.5 µM)?
The inhibition was -17.2% (inactive) and -2.76% (inactive).

What about the inhibition ([8]; measured here: combo with BGB at IC20, at 0.5 µM) of the same compound?
Its inhibition is -8.55% and -7.81%.

What about the inhibition ([8]; measured here: combo with cisplatin at IC20, at 0.5 µM) of the same compound?
The inhibition was -34.6% and 2.4%.

What about the inhibition ([9]; at 0.5 µM) of the same compound?
The inhibition was -11.5% (inactive) and 9.77% (inactive).

And the inhibition ([9]; measured here: inhibition with BGB combination, at 0.05 µM)?
The inhibition was -37.1% and -7.89%.

What about the inhibition ([9]; measured here: inhibition with cisplatin combination, at 0.05 µM) of the same compound?
The inhibition was -5.98% and 11.7%.

What about the inhibition ([10]; at 0.5 µM) of the same compound?
The inhibition was -21.1% (inactive) and -14.8% (inactive).

What about the inhibition [10, 13] of the same compound?
The inhibition was -19.7% and -16.3%.

And the inhibition [10, 14]?
The inhibition was -95.1% and -10.2%.

What about the inhibition ([11]; BGB combination, concentration series, at 5 µM) of the same compound?
Its inhibition is -26.2% and 5.45%.

What about the inhibition ([11]; at 0.5 µM) of the same compound?
The inhibition was -11.8% (inactive) and 4.86% (inactive).

And the inhibition ([11]; cisplatin combination, concentration series, at 5 µM)?
Its inhibition is -6.41% and 4.95%.

What about the inhibition [12] of the same compound?
Its inhibition is -8.94% (inactive) and 6.03% (inactive).

And the inhibition ([12]; measured here: combo with BGB IC20)?
Its inhibition is -11% and -1.61%.

What about the inhibition ([12]; measured here: combo with cisplatin IC20) of the same compound?
The inhibition was -23.1% and 9.49%.

For `Clc1ccc(C(Cn2ccnc2)OCc2c(Cl)cccc2Cl)c(Cl)c1` (configuration not stated), which fluorescence slope change [1] is on record?
Its fluorescence slope change is 107% (active).
